{"source": "PubChem BioAssay (Tox21)", "note": "“And” between values parts separate entries of the source, which are not always exact repeats. Equal entries are not always repeated. Results filed as inconclusive are left out. Entries that show only a call come without a potency. The source made the active and inactive calls. Calls come from the whole dose curve; as a rule, active = well fitted cell-killing curve with a large enough effect in the repeat runs (not every such curve was filed as active); inconclusive = weak or mixed curves, or effect the other way; inactive = no such curve, though single readings can be large or run the other way. Potency is the fitted concentration of half-maximal effect."}
{"experiment": "qHTS assay to identify small molecule antagonists of the farnesoid-X-receptor (FXR) signaling pathway - cell viability counter screen (AID 743221); note: nearly all actives have a fitted effect of over 50% in size", "conditions": "FXR-bla HEK293T viability, CellTiter-Glo luminescence, 16 h; series mostly up to 62.6 µM", "from_the_text": "National Center for Advancing Translational Sciences [NCATS]\nNIH Chemical Genomics Center [NCGC]\nU.S. Environmental Protection Agency [EPA]\nNational Institutes of Environmental Health Sciences [NIEHS]\nNational Toxicology Program [NTP]\nU.S. Food and Drug Administration [FDA]\nThe farnesoid-X-receptor (FXR), a nuclear hormone receptor, is highly expressed in liver, intestine, kidney and adrenal cortex. Natural ligands of FXR are the bile acids (Cholic acid, Chenodeoxy cholic acid etc). FXR is an important regulator of diverse metabolic pathways, including the bile acid homeostasis, lipid and glucose metabolisms. FXR regulates the expression of target genes by binding either as a monomer or as a heterodimer with the retinoid X receptor (RXR). Numerous studies have reported that FXR exerts protective function during cholestasis, diabetes, liver regeneration, and cancer. To identify compounds that inhibit FXR signaling, GeneBLAzer FXR-UAS-bla HEK 293T cell line (Invitrogen, Carlsbad, CA) containing a beta-lactamase reporter gene under the control of a UAS response element was used to screen the Tox21 10K compound library. The cytotoxicity of the Tox21 compound library against the FXR-bla cell line was tested in parallel by measuring the cell viability using CellTiter-Glo assay in the same wells.\nTox21 Assay Protocol Summary:\nFXR-bla cells were dispensed at 5000 cells/5uL/well in 1536-well black wall/clear bottom plates using a Multidrop Combi (Thermo Fisher Scientific, Waltham, MA) dispenser. After the assay plates were incubated at 37 C and 5% CO2 for 5 h, 23 nL of compounds dissolved in DMSO, positive controls or DMSO only was transferred to the assay plate by a Pintool station (Kalypsys, San Diego, CA), followed by addition of 1 uL Chenodeoxycholic acid (50 uM, final concentration in the wells). The assay plates were incubated at 37C for 16 h. After 1 uL of LiveBLAzerTM B/G FRET substrate was added using a Bioraptr Flying Reagent Dispenser (FRD) workstation (Beckman Coulter, Indianapolis, IN), the plates were incubated at room temperature for 2 h, and fluorescence intensity was measured by an Envision plate reader (PerkinElmer, Shelton, CT). For cell viability readout that measures cytotoxicity, 4uL/well of CellTiter-Glo reagent was added into the assay plates using a Bioraptr FRD. After 30 min incubation at room temperature, the luminescence intensity in the plates was measured using a ViewLux plate reader (PerkinElmer)."}
{"smiles": "Cc1cnc(C2=NC(C)(C(C)C)C(=O)N2)c(C(=O)O)c1", "note": "(stereo not given)", "Potency": "inactive"}
{"smiles": "c1ccc2c(c1)-c1cccc3cccc-2c13", "Potency": "inactive"}
{"smiles": "CCC1(CC)C(=O)NC(=O)NC1=O", "Potency": "inactive"}
{"smiles": "CCNC(=O)NC(=O)/C(C#N)=N/OC", "Potency": "inactive"}
{"smiles": "COCc1cnc(C2=NC(C)(C(C)C)C(=O)N2)c(C(=O)O)c1", "note": "(stereo not given)", "Potency": "inactive"}
{"smiles": "O=C(O)CCCOc1ccc(Cl)cc1Cl", "Potency": "inactive"}
{"smiles": "Nc1ccccc1C(=O)OCCc1ccccc1", "Potency": "inactive"}
{"smiles": "Cc1ccc2c(C)cccc2c1", "Potency": "inactive"}
{"smiles": "COc1ccccc1N1CCNCC1", "Potency": "inactive"}
{"smiles": "C[N+](C)(C)CCOC(=O)C(O)(c1ccccc1)c1ccccc1", "Potency": "inactive"}
{"smiles": "Cc1nnc(-c2ccccc2)c(=O)n1N", "Potency": "inactive"}
{"smiles": "O=S(=O)(c1ccccc1)c1ccccc1", "Potency": "inactive"}
{"smiles": "CCCCOC(=O)CCC(=O)OCCCC", "Potency": "inactive"}
{"smiles": "O=C(Cc1ccccc1)OCCc1ccccc1", "Potency": "inactive"}
{"smiles": "CCCC[P+](CC)(CCCC)CCCC", "note": "(tested in a mixture with another compound)", "Potency": "inactive"}
{"smiles": "O=[N+]([O-])/C=C/c1ccccc1", "Potency": "19.8 µM (active) and 38.9 µM (active)"}
{"smiles": "O=C(O)C(Cl)(Cl)Br", "Potency": "inactive"}
{"smiles": "CCCN(CCOc1c(Cl)cc(Cl)cc1Cl)C(=O)n1ccnc1", "Potency": "inactive"}
{"smiles": "CC(C)(C#N)C(C)(C)C#N", "Potency": "inactive"}
{"smiles": "ClCc1ccccc1Cl", "Potency": "inactive"}
{"smiles": "CC(Cc1ccccc1)NCc1ccccc1Cl", "note": "(stereo not given)", "Potency": "inactive"}
{"smiles": "CCCCC(CC)COC(=O)c1c(Br)c(Br)c(Br)c(Br)c1C(=O)OCC(CC)CCCC", "note": "(stereo not given)", "Potency": "inactive"}
{"smiles": "CC(C)CCON=O", "Potency": "inactive"}
{"smiles": "CN(C)C(=O)Nc1cccc(OC(=O)NC(C)(C)C)c1", "Potency": "inactive"}
{"smiles": "CC(C)C1(C)N=C(c2ncccc2C(=O)O)NC1=O", "note": "(stereo not given)", "Potency": "inactive"}
{"smiles": "SCc1ccccc1", "Potency": "inactive"}
{"smiles": "N#CC(C#N)=Cc1ccc(O)c(O)c1", "Potency": "inactive"}
{"smiles": "NP(N)(=O)NC(=O)c1ccc(F)cc1", "Potency": "inactive"}
{"smiles": "CN[C@@H](C)[C@H](O)c1ccccc1", "Potency": "inactive"}
{"smiles": "CCC1(C2=NCCN2)Cc2ccccc2O1", "note": "(stereo not given)", "Potency": "inactive"}
{"smiles": "NCCc1cc(O)c(O)cc1O", "Potency": "inactive"}
{"smiles": "COC1CC(=C(c2cccs2)c2cccs2)C[N+](C)(C)C1", "note": "(stereo not given)", "Potency": "inactive"}
{"smiles": "C[N+]1(CCF)[C@@H]2CC[C@H]1CC(OC(=O)C(O)(c1ccccc1)c1ccccc1)C2", "note": "(stereo not given in full)", "Potency": "inactive"}
{"smiles": "O=C(O)C(F)(F)C(F)(F)C(F)(F)C(F)(F)C(F)(F)C(F)(F)C(F)(F)C(F)(F)F", "Potency": "inactive"}
{"smiles": "O=C=NC1CCCCC1", "Potency": "inactive"}
{"smiles": "CC(Oc1cc(Cl)c(Cl)cc1Cl)C(=O)O", "note": "(stereo not given)", "Potency": "inactive"}
{"smiles": "Cc1ccc(N)c(C)c1", "Potency": "inactive"}
{"smiles": "CCC1CCC(=O)O1", "note": "(stereo not given)", "Potency": "inactive"}
{"smiles": "O=C(N[C@H]1CN2CCC1CC2)c1ccc2c(c1)OCCO2", "Potency": "inactive"}
{"smiles": "C[C@]12CC[C@H]3[C@@H](CCC4=CC(=O)CC[C@@H]43)[C@@H]1CC[C@@H]2OC(=O)CCc1ccccc1", "Potency": "inactive"}
